Laboratory results published in PubChem BioAssay.

test system: wheat germ agglutinin (Triticum aestivum), Alexa647-labelled; experiment: Alexa647-WGA lectin binding to printed small molecules – biochemical, small-molecule microarray, 635/667 nm fluorescence, artefact control for SMM control-protein annotation, profiling panel (AID 1140); details: WGA-A647 binding, 635 nm fluorescence, higher = more signal;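 also: score merges 667 nm feature emission with signal to noise over triplicate slides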

In order of rising composite z-score:
1. CO[C@@H]1COC(=O)CC=C[C@H](C)COC(=O)[C@H](Cc2ccccc2)NC(=O)CC=C[C@H]1C  -1.61
2. COC(=O)C(CC#Cc1ccc2c(c1)[C@]1(C(=O)N2)[C@H](C(=O)N2CCCCCCC2)[C@H]2C(=O)O[C@H](c3ccccc3)[C@H](c3ccccc3)N2[C@@H]1c1ccc(O)cc1)C(=O)OC  -1.42
3. CO[C@H]1COC(=O)CC=C[C@H](C)[C@@H](OC)COC(=O)CC=C[C@@H]1C  -0.991
4. CO[C@@H]1COC(=O)[C@H](COCc2ccccc2)NC(=O)CC=C[C@@H](C)[C@H](OC)COC(=O)[C@H](COCc2ccccc2)NC(=O)CC=C[C@H]1C  -0.915
5. CO[C@@H]1COC(=O)[C@H](C)NC(=O)CC=C[C@@H](C)[C@H](NS(=O)(=O)c2ccc(C)cc2)COC(=O)CC=C[C@@H]1C  -0.872
6. CO[C@@H]1COC(=O)CC=C[C@@H](C)[C@H](OC)COC(=O)CC=C[C@H]1C  -0.812
7. CC(=O)NCCCC[C@@H]1NC(=O)[C@@H]2C[C@H](C(=O)NCCCCCNC(=O)CS)[C@H](c3ccc(O)cc3)N2C1=O  -0.802
8. CO[C@H]1COC(=O)[C@@H](Cc2ccccc2)NC(=O)[C@@H](C)COC(=O)CC=C[C@@H]1C  -0.744
9. CO[C@H]1COC(=O)[C@@H](C)COC(=O)[C@H](Cc2ccccc2)NC(=O)CC=C[C@H]1C  -0.457
10. C=CCC(OC(C)=O)[C@@H]1[C@@H](N(Cc2cccc3ccccc23)C(=O)c2ccc(C)cc2)c2cc(OCCCO)ccc2N1C(=O)c1ccc(-c2ccccc2)cc1 (stereo not given in full)  -0.285
11. COc1cc(Cc2cc3c(c(CCc4ccccc4)n2)[Si](C(C)C)(C(C)C)OC3)cc(OC)c1OC  -0.14
12. C[C@H]1C2[C@H](Cc3ccccc3)NC(=O)[C@]23C(=O)N[C@H](Cc2ccccc2)C(=O)N[C@@H](Cc2ccccc2)C(=O)NC/C=C\C/C=C/C3[C@@H]2O[C@]12C (stereo not given in full)  -0.125
13. CCOC(=O)C[C@H]1[C@H](OC(=O)c2ccccc2-c2ccccc2)[C@@H](NC(=O)C2CCCCC2)c2cc(OCCCO)ccc2N1C(=O)c1ccccc1  -0.109
14. O=C1OCC=C[C@H]2OC34C=CCN(Cc5ccccc5)C(=O)[C@H]3N(CCO)C(=O)[C@@H]4[C@@H]12 (stereo not given in full)  -0.0943
15. CC(C)CNC(=O)[C@@]1(C)c2ccccc2C(=O)N(Cc2ccc(OC(F)(F)F)cc2)[C@H]1c1ccc(CO)cc1  -0.0416
16. CCOC(=O)C[C@H]1[C@H](OC(=O)Cc2ccc3c(c2)OCO3)[C@@H](NC(=O)CC(C)C)c2cc(OCCCO)ccc2N1C(=O)c1ccccc1  0.0122
17. NC(=O)NCC#Cc1ccc2c(c1)[C@]1(C(=O)N2)[C@H](C(N)=O)[C@H]2C(=O)O[C@H](c3ccccc3)[C@H](c3ccccc3)N2[C@@H]1c1ccccc1OCCO  0.174
18. COc1ccc([Si](C)(C)[C@H]2[C@H](CC(=O)N3Cc4ccccc4C[C@H]3CO)O[C@@]3(C(=O)N(Cc4cccc(N5CCOC5=O)c4)c4ccccc43)[C@@H]2C)cc1  0.188
19. C=CCC(OC(C)=O)[C@@H]1[C@@H](N(Cc2ccc(-c3ccccc3)cc2)C(=O)c2ccc(-c3ccccc3)cc2)c2cc(OCCCO)ccc2N1C(=O)Cc1ccc(OC)cc1 (stereo not given in full)  0.192
20. CCC1=C2CN(Cc3ccccc3Br)[C@@H]([C@@H](O)Cc3ccccc3)C2C=CCC1 (stereo not given in full)  0.291
21. COC(=O)C1=C(C)N(Cc2ccccc2)c2c(C(=O)OC)c(C(=O)OC)c(C(=O)OC)c(=O)n2[C@@H]1c1ccccc1  0.292
22. Cc1ccc(S[C@]2(C(=O)NC3CC3)CC(=O)N(Cc3cc(C(F)(F)F)cc(C(F)(F)F)c3)[C@@H]2c2ccc(CO)cc2)cc1  0.31
23. CCCC=C(CCC)[C@@H](NC(=O)c1ccc(C(F)(F)F)cc1)c1ccccc1  0.352
24. CN(C)c1ccc(C(O)C2C=CC3C(=O)NC(=O)C3N2Nc2ccc(Cl)cc2Cl)cc1 (stereo not given)  0.5
25. O=C1NC(=O)C2C1C=CC(C(O)C=Cc1ccc([N+](=O)[O-])cc1)N2Nc1ccccn1 (stereo not given)  0.551
26. CC(C)[Si](OCCCNS(=O)(=O)c1ccc(Br)cc1)(C(C)C)C(C)C  0.622
27. COc1ccc([Si](C)(C)[C@H]2[C@H](CCO)O[C@@]3(C(=O)N(Cc4ccccc4)c4ccc(N5C(=O)c6cccc7cccc5c67)cc43)[C@@H]2C)cc1  0.641
28. O=C/C=C/c1ccccc1Cl  0.687
29. CC/C=C/C(=O)N(C[C@@H]1CCCO1)[C@@H]1CC(C(=O)NCCO)=C[C@H](Oc2c(I)cc(CO)cc2OC)[C@H]1O  0.701
30. COC(=O)[C@@]1(Cc2ccccc2N=[N+]=[N-])N=C(c2ccc(OCCCO)cc2)O[C@H]1c1ccccc1CN=[N+]=[N-]  0.727
31. COCCOC(=O)N1C(=O)[C@@]2(c3cc(C#CCNC(N)=O)ccc31)[C@H](C(=O)N1CCCCCCC1)[C@H]1C(=O)O[C@H](c3ccccc3)[C@H](c3ccccc3)N1[C@@H]2c1ccccc1OCCO  0.835
32. C=C(C)[C@@H]1CC=C(C(O)C2C=CC3C(=O)NC(=O)C3N2Nc2ccccn2)CC1 (stereo not given in full)  0.842
33. CC(C)NC(=O)[C@@]1(Cc2ccccc2I)c2ccccc2C(=O)N(C2CCCCC2)[C@H]1c1ccc(CO)cc1  0.916
34. CCOC(=O)C1=C[C@@H](c2ccccc2)N(S(=O)(=O)c2ccc(C)cc2)[C@H]1c1ccc(F)cc1  1.08
35. C=CC[C@]1(C(=O)O)N=C(c2ccc(OCCCO)cc2)O[C@H]1c1ccccc1  1.25
